“And” between values parts separate entries of the source, which are not always exact repeats. Equal values may be shown once. Inconclusive results are not listed. The source made the active and inactive calls. Unless noted, calls come from the whole dose curve; as a rule, active = well fitted curve in the direction sought with a large enough effect in the repeat runs; inconclusive = weak or mixed curves; inactive = no such curve, though single readings can be large; an effect the other way counts as inactive or inconclusive.

Five compounds from PubChem BioAssay (Tox21) can be followed below.

Experiment [1] is described as follows: A CellTox Green Cytotoxicity Assay to monitor cytotoxicity in HEK293 cells - 32 hour (AID 1224881). Note: nearly all actives have a fitted effect of over 40% in size. Note: potency is the fitted concentration of half-maximal effect. To be noted: CellTox Green fluorescence; series mostly up to 76.8 µM. In outline:
(§1)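 Nonlytic real-time cytotoxicity: HEK293 + CellTox Green reagent plated, 5 h preincubation, pintool compound addition (23 nL in DMSO), 37 C for 40 h, fluorescence measured at successive time points.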

The nature of experiment [2]: A CellTox Green Cytotoxicity Assay to monitor cytotoxicity in HepG2 cells - 0 hour (AID 1224882). Note: nearly all actives have a fitted effect of over 35% in size. Note: potency is the fitted concentration of half-maximal effect. To be noted: CellTox Green fluorescence; series mostly up to 76.8 µM. The method, boiled down: (§2)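 Read-out is fluorescence of a cyanine dye excluded from live cells that stains DNA of dead HepG2 cells, with signal proportional to cytotoxicity. Plates were read at 0, 8, 16, 24, 32 and 40 h after compound addition.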

Experiment [3] in a line: A CellTox Green Cytotoxicity Assay to monitor cytotoxicity in HepG2 cells - 32 hour (AID 1224883). Note: nearly all actives have a fitted effect of over 50% in size. Note: potency is the fitted concentration of half-maximal effect. To be noted: CellTox Green fluorescence; series mostly up to 76.8 µM. The method, boiled down:
as §2

Experiment [4] is described as follows: A CellTox Green Cytotoxicity Assay to monitor cytotoxicity in HEK293 cells - 8 hour (AID 1224884). Note: nearly all actives have a fitted effect of over 35% in size. Note: potency is the fitted concentration of half-maximal effect. The following applies: CellTox Green fluorescence; series mostly up to 76.8 µM. The method, boiled down:
as §1

Experiment [5] can be described thus: qHTS RealTime-Glo MT Cell Viability Assay in HepG2 cells - 16 hour (AID 1224885). Note: nearly all actives have a fitted effect of over 50% in size. Note: potency is the fitted concentration of half-maximal effect. The following applies: RealTime-Glo luminescence; series mostly up to 76.8 µM. In outline: (§3)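 Real-time, nonlytic viability: 600 HepG2 cells/well mixed with NanoLuc enzyme plus prosubstrate; 5 h settle, compound (DMSO) added by pintool; luminescence monitored over 40 h at 37 C.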
For orientation: Quantitative high-throughput screening tests each substance at several concentrations.

The nature of experiment [6]: qHTS RealTime-Glo MT Cell Viability Assay in HEK293 cells - 8 hour (AID 1224887). Note: nearly all actives have a fitted effect of over 50% in size. Note: potency is the fitted concentration of half-maximal effect. The following applies: RealTime-Glo luminescence; series mostly up to 76.8 µM. The method, boiled down: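 Cells were seeded together with NanoLuc luciferase and a prosubstrate that viable cells reduce to a luciferase substrate. After a 5 h incubation at 37 C/5% CO2, compounds were added and luminescence was measured repeatedly during 40 h of treatment.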

The nature of experiment [7]: A CellTox Green Cytotoxicity Assay to monitor cytotoxicity in HEK293 cells - 16 hour (AID 1224888). Note: nearly all actives have a fitted effect of over 35% in size. The following applies: CellTox Green fluorescence; series mostly up to 76.8 µM. In outline:
as §1

Experiment [8] can be described thus: qHTS RealTime-Glo MT Cell Viability Assay in HepG2 cells - 0 hour (AID 1224889). Note: nearly all actives have a fitted effect of over 50% in size. The following applies: RealTime-Glo luminescence; series mostly up to 76.8 µM. The method, boiled down:
as §3

Experiment [9] is described as follows: A CellTox Green Cytotoxicity Assay to monitor cytotoxicity in HepG2 cells - 8 hour (AID 1224890). Note: nearly all actives have a fitted effect of over 45% in size. Note: potency is the fitted concentration of half-maximal effect. The following applies: CellTox Green fluorescence; series mostly up to 76.8 µM. In outline:
as §2

A short description of experiment [10]: qHTS assay to identify small molecule antagonists of the estrogen receptor alpha (ER-alpha) signaling pathway using the BG1 cell line in the presence of 0.1 nM 17-beta-estradiol - cell viability counter screen (AID 1259241). Note: nearly all actives have a fitted effect of over 40% in size. Note: potency is the fitted concentration of half-maximal effect. The following applies: VM7Luc4E2 (BG1) viability, CellTiter-Fluor protease, 22 h, 0.1 nM estradiol agonist added; series mostly up to 92.4 µM. The method, boiled down:
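Live-cell protease activity (CellTiter-Fluor fluorescence, 30 min) was read in the same wells after VM7Luc4E2 cells had been exposed to compounds with 0.1 nM 17beta-estradiol for 22 hr at 37C.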

Experiment [11] in a line: qHTS assay to identify small molecule antagonists of the androgen receptor (AR) signaling pathway using the MDA cell line in the presence of 0.5 nM R1881 - cell viability counter screen (AID 1259242). Note: nearly all actives have a fitted effect of over 45% in size. To be noted: MDA-kb2 viability, CellTiter-Fluor protease fluorescence, 16 h; series mostly up to 92.4 µM. In outline: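 Counter screen for cytotoxicity run in the same wells as the AR antagonist reporter screen: MDA-kb2 cells were treated 16 hr with test compounds and 0.5 nM R1881, then live-cell protease activity was measured by fluorescence.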

In experiment [12] the target is Estrogen receptor (Homo sapiens) (UniProt P03372). Description: qHTS assay to identify small molecule antagonists of the estrogen receptor alpha (ER-alpha) signaling pathway using the BG1 cell line in the presence of 0.1 nM 17-beta-estradiol (AID 1259244). Note: nearly all actives have a fitted effect of over 50% in size. The following applies: VM7Luc4E2 (BG1) ERE-luciferase, antagonist mode, 0.1 nM E2, 22 h; series mostly up to 92.4 µM. The method, boiled down: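 Cells: VM7Luc4E2, endogenous ER-alpha, 4x ERE-luc stable. Pre-culture 5 d, phenol red-free, charcoal-stripped FBS. Plated 24 h, compound + E2 0.1 nM final, 22 h 37C/5% CO2. Readout ONE-Glo luminescence.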

Experiment [13] in a line: qHTS assay to identify small molecule HDAC inhibitors (AID 1259364). Note: top concentration of the series differs between compounds; nearly all actives have a fitted effect of over 45% in size. The following applies: HCT-116 HDAC-Glo I/II luminescence, 2 h; series mostly up to 92.4 µM. The method, boiled down:
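Luminescence from a cell-permeant luminogenic class I/II HDAC substrate reports endogenous deacetylase activity in intact HCT-116 cells treated with compounds for 2 h.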

The nature of experiment [14]: qHTS assay to identify small molecule HDAC inhibitors - cell viability counter screen (AID 1259365). Note: nearly all actives have a fitted effect of over 50% in size. To be noted: HCT-116 viability, CellTiter-Glo ATP luminescence, 2 h; series mostly up to 92.4 µM. The method, boiled down:
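HCT-116 (wild type), 1,500 cells/well, overnight 37C/5% CO2; compound in DMSO 2hr; CellTiter-Glo 30min RT; luminescence read.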

Experiment [15] can be described thus: qHTS assay to identify small molecule agonists of the sonic hedgehog signaling (Shh) pathway - cell viability counter screen (AID 1259366). Note: nearly all actives have a fitted effect of over 50% in size. To be noted: NIH/3T3 Gli1-Luc viability, CellTiter-Fluor, 24 h; series mostly up to 92.4 µM. In outline:
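CellTiter-Fluor fluorescence read-out, 1 hr at 37C, added after 23hr compound exposure. Cells: 3T3 Gli1-Luc, an NIH/3T3 clone with stably integrated Gli1-Luc reporter, plated 4hr before compound.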

Experiment [16] is described as follows: qHTS assay to identify small molecule antagonists of the sonic hedgehog signaling (Shh) pathway - cell viability counter screen (AID 1259367). Note: nearly all actives have a fitted effect of over 55% in size. Note: potency is the fitted concentration of half-maximal effect. The following applies: NIH/3T3 Gli1-Luc viability, CellTiter-Fluor, 24 h; series mostly up to 92.4 µM. The method, boiled down:
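NIH/3T3-derived Gli1-Luc reporter cells, 2,000/well, plated 4 hr before compound addition, then stimulated with conditioned medium for 24 hr at 37C. Viability measured in the same wells by CellTiter-Fluor fluorescence, reagent added at 23 hr for 1 hr.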

A short description of experiment [17]: qHTS assay to identify small molecule agonists of the sonic hedgehog signaling (Shh) pathway (AID 1259368; calls by dose curve;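 note: NIH/3T3-derived 3T3Gli1-Luc cells carrying a stable Gli1-driven firefly luciferase reporter; nearly all actives have a fitted effect of over 15% in size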). The following applies: NIH/3T3 Gli1-Luc reporter, luciferase, 24 h; series mostly up to 92.4 µM. The method, boiled down: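 3T3Gli1-Luc (NIH/3T3 clone, stable Gli1-Luc); 4 hr pre-incubation, then cpd in DMSO 24 hr, 37 C/5% CO2; luciferase reagent 30 min RT; luminescence.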

Experiment [18] in a line: qHTS RealTime-Glo MT Cell Viability Assay in HEK293 cells - 24 hour (AID 1224886). To be noted: RealTime-Glo luminescence; series mostly up to 76.8 µM. The method, boiled down:
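Cells + reagent dispensed (600 cells/well, HEK293) → 5 h at 37 C/5% CO2 → 23 nL compound in DMSO pinned → 40 h at 37 C → luminescence read at 0, 8, 16, 24, 32, 40 h.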

Estrogen receptor (Homo sapiens), sequence (P03372 whole entry, looked up): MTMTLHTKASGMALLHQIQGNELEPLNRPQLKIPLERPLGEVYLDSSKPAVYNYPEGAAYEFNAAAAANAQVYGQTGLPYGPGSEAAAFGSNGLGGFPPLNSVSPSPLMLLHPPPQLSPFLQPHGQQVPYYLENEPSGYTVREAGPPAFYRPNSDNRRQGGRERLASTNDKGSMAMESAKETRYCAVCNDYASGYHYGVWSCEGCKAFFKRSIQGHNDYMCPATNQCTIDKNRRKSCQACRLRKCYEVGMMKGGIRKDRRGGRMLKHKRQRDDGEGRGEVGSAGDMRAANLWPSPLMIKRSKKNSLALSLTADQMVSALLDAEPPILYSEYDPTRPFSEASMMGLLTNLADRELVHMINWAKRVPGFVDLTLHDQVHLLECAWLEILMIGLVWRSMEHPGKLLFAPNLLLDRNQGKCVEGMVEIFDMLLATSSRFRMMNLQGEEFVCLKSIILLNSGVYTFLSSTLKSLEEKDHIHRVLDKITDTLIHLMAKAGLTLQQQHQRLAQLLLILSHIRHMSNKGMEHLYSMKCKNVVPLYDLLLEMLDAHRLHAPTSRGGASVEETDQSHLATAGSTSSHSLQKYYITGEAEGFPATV

Consider `Clc1ccc(C(c2ccc(Cl)cc2)C(Cl)Cl)cc1`, for which the Potency was 49 µM (active) in experiment [1]; 44.4 µM (active) and 38.9 µM (active) in experiment [6]. In addition, the Potency result in experiment [2], in [3], in experiment [4], in experiment [5], in experiment [7] and in [8] was “inactive” each time. Besides, the Potency result in [9], in [10], in experiment [11], in [12], in experiment [13] and in [14] was “inactive” throughout. In addition, the Potency entry in experiment [15], in [16] and in [17] was “inactive” throughout.
Turning to `CCC[CH2][Sn]([CH2]CCC)([CH2]CCC)[CH2]CCC`, the Potency was 13.8 µM (active) in experiment [1]; 38.9 µM (active) in experiment [2]; 15.5 µM (active) in experiment [3]; 49 µM (active) in [4]; 6.92 µM (active) in experiment [5]; 9.77 µM (active) in experiment [18]. Also, the Potency in experiment [6] is 11 µM (active); in experiment [9], 21.9 µM (active); in [10] it was 19.3 µM (active); in experiment [16], 21.7 µM (active). Also, the Potency entry in [8] and in experiment [17] was “inactive” throughout.
As for `O=[N+]([O-])c1cccc2cccc([N+](=O)[O-])c12`, the Potency entry in experiment [1], in experiment [2], in [3], in experiment [4], in experiment [5] and in experiment [6] was “inactive” each time. In addition, the Potency result in experiment [7], in experiment [8], in experiment [9], in experiment [10], in [11] and in experiment [14] was “inactive” throughout. The Potency result in [16] and in experiment [17] was “inactive” throughout.
In the case of `O.O.O.O.O.O.O=S(=O)([O-])[O-].[Ni+2]`, the Potency result in experiment [1], in experiment [2], in experiment [3], in experiment [4], in experiment [5] and in experiment [6] was “inactive” each time. In addition, the Potency result in experiment [7], in experiment [9], in [10], in experiment [11], in [13] and in experiment [14] was “inactive” in each case. Also, the Potency entry in [15], in experiment [16] and in experiment [17] was “inactive” in each case.
Regarding `C#CCC1=C(C)C(OC(=O)C2C(C=C(C)C)C2(C)C)CC1=O` (stereo unspecified), the Potency result in [1], in [2], in experiment [3], in [4], in [5] and in experiment [7] was “inactive” in each case. For the same compound, the Potency entry in experiment [8], in experiment [9], in experiment [10], in experiment [11], in [13] and in experiment [15] was “inactive” in each case. The Potency entry in experiment [17] was “inactive”.
